Assay outcomes: PubChem, several laboratories
Rows were chosen to be rich in hits. Some 3.1% of all compounds tested hit in one or more screens of this group.
BioA inh – inhibitors of Mycobacterium tuberculosis BioA enzyme. inhibition, % at 9.99 µM. 360,000 compounds, 0.096% hits. purified M. tuberculosis BioA enzyme, plate reader; in the data active = inhibition above about 40%
GDH-TPI counter-1 – counter-screen for M. tuberculosis FBA inhibitors: GDH-TPI coupled enzymes | GDH-TPI coupled enzyme counterscreen, NADH absorbance | inhibition, % at 4.8 µM | 360,000 compounds, 1.2% hits | AID 588335; in the data active = inhibition above about 30%;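 note: 0% = DMSO wells and 100% = wells lacking the enzyme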
Mtb FBA inh – Mtb fructose-bisphosphate aldolase inhibition; purified M. tuberculosis FBA, fluorescence read-out; P9WQA3; 360,000 compounds, 2.3% hits; inhibition, % at 1 µM;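 note: 0% = vehicle and 100% = reference inhibitor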
Target sequence (P9WQA3 whole entry, looked up): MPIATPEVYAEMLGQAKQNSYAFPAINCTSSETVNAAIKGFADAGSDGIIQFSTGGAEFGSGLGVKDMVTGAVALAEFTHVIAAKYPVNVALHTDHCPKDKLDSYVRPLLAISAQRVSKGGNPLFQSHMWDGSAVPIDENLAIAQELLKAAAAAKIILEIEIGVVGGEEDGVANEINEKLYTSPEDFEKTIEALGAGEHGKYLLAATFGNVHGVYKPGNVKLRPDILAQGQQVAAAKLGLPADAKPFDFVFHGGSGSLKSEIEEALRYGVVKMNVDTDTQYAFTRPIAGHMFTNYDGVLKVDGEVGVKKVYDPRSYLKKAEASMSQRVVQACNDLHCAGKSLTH
3CLpro inhibitor – SARS-CoV 3CLpro protease inhibition; P0C6X7; recombinant SARS-CoV 3CLpro, quenched FRET peptide cleavage; inhibition, % at 6 µM; 290,000 compounds, 0.14% hits; in the data active = inhibition above about 12%
FadD28 binding – blocks FadD28 binding to the bisubstrate probe | fluorescence polarization | inhibition, % at 12.5 µM | 360,000 compounds, 0.22% hits | AID 588549; in the data active = inhibition above about 8.5%, passing the limit was not always enough
Mtb FBA inh conf – Mtb FBA inhibition, confirmed | shares compounds with Mtb FBA inh | inhibition, % at 1 µM | AID 651616 | 5,600 compounds, 78% hits | purified M. tuberculosis FBA, fluorescence read-out;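 note: 0% = vehicle wells and 100% = reference inhibitor wells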
GDH-TPI counter-2 – GDH-TPI inhibition counter-screen for FBA inhibitors; GDH-TPI coupled enzyme counterscreen, fluorescence; shares compounds with Mtb FBA inh; inhibition, % at 1 µM; 5,600 compounds, 81% hits; AID 652141; in the data active = inhibition above about 10%
GDH-TPI dose – inhibits GDH-TPI coupling enzymes in dose response; shares compounds with Mtb FBA inh; GDH-TPI coupled enzyme assay, fluorescence, artifact counterscreen; IC50, µM; 170 compounds, 79% hits; call rule not given here
Starred values were filed as active, the others as inactive; / = not tested or not shown; + = active, no number. Cut-off read from the data, not from the text of the source, unless noted: active = inhibition above about 27%; inactive = the rest.

SMILES | BioA inh | GDH-TPI counter-1 | Mtb FBA inh | 3CLpro inhibitor | FadD28 binding | Mtb FBA inh conf | GDH-TPI counter-2 | others
CCCn1c2ccccc2c2nnc(SCC(=O)OC)nc21 | 1 | 12 | 1 | -2 | 0 | / | /
Cc1cnc(C(=O)Nc2ccc(-n3cnnn3)cc2)cn1 | 23 | 9 | 2 | -4 | -2 | / | /
CC12CN3CC(C)(CN(C1)C3c1ccc(Cl)cc1Cl)C2O (stereo not given) | / | -2 | -1 | -4 | -3 | / | /
COc1ccc(/C=N/Nc2ncnc3sc(C)c(C)c23)cc1 | / | 25 | -3 | 0 | -5 | / | /
CCOC(=O)NN1C(=O)c2ccccc2NC1(C)C | 1 | 3 | 104* | 3 | -2 | 136* | 112*
Cc1ccc(/C=C2\C(=O)NC(=S)N(c3ccc(F)cc3)C2=O)o1 | -4 | 29 | -3 | 7 | 3 | / | /
COc1ccc2c(c1OC)c(=O)n1c3ccc(OC(C)C(=O)NCCN4CCOCC4)cc3c3ccnc2c31 (stereo not given) | 7 | 6 | 91* | -7 | -6 | 84* | 68*
Cc1ccc2c(NC(=O)c3ccc(Br)o3)cccc2n1 | 3 | 7 | -2 | -1 | -16 | / | /
Cn1nc(-c2ccccc2)c2cc(C(=O)O)sc21 | -1 | 8 | 49* | 6 | -3 | 1 | 0
O=C1N=C(N2CCOCC2)S/C1=C\c1cccs1 | 0 | 19 | -2 | 2 | -1 | / | /
Cc1csc2ncc(C(=O)NCCC(c3ccccc3)c3ccccc3)c(=O)n12 | -1 | 19 | 34* | -1 | -6 | 101* | 57*
O=C(Nc1cccc2ccccc12)N1CCN(c2ccc(F)cc2)CC1 | -1 | 5 | 30* | -7 | 0 | 54* | 55*
Cc1ccc(S(=O)(=O)Nc2cccc3c2O[C@H](CN(C)C(=O)Nc2ccc(F)cc2)[C@@H](C)CN([C@H](C)CO)C3=O)cc1 | -1 | / | / | / | / | / | /
COc1ccc(C2/C(=C(/O)c3ccccc3)C(=O)C(=O)N2c2ccccn2)cc1 (stereo not given) | -1 | 11 | 1 | -2 | 1 | / | /
CN1[C@H](C(=O)NCC(F)(F)F)[C@@H](CO)[C@@H]2Cn3c(ccc(-c4ccc(F)cc4)c3=O)[C@@H]21 | 3 | / | / | / | / | / | /
COc1ccc(C(=O)NN/C(=N/S(=O)(=O)c2ccc(C)cc2)c2ccccc2)cc1 | / | 6 | 59* | -1 | 0 | + | +
C[C@H](CO)N1C[C@H](C)[C@H](CN(C)S(=O)(=O)c2ccc(Cl)cc2)OCc2ccccc2-c2ccccc2C1=O | 3 | / | / | / | / | / | /
CCc1cc(=O)oc2cc(C)cc(OCC(=O)C(C)(C)C)c12 | / | 14 | 65* | 2 | -1 | 126* | 106*
Cc1cc(NC(=O)CCC(=O)N(c2ccccc2C)C(C(=O)NC2CCCC2)c2ccccc2)no1 (stereo not given) | -1 | 8 | 86* | 4 | -1 | + | 167*
COc1ccc2oc(C(=O)NC3(C)CCS(=O)(=O)C3)c(C)c2c1 (stereo not given) | / | 12 | 39* | / | 0 | + | +
CN(C)c1ccc(CNC(=O)C2(C)Cc3c(-c4ccccc4)ccnc3O2)cc1 (stereo not given) | -2 | -7 | -3 | / | -4 | / | /
Cc1noc(C)c1S(=O)(=O)Nc1ccc2c(c1)CC(=O)N([C@H](C)CO)C[C@@H](C)[C@@H](CN(C)CC1CCCCC1)O2 | 1 | / | / | / | / | / | /
CCN(CC)CCNC(=O)CCc1c(C)nc2c(c(C)nn2-c2ccc(C)cc2)c1C | 5 | 11 | 41* | 4 | -1 | 8 | -3
CCN(CC)C(=O)CN1C(=O)c2cccc3cccc(c23)C1=O | / | 6 | 38* | 1 | -3 | 130* | 88*
CC(=O)Nc1cncc(-c2cnn(CC(C)C)c2)n1 | 2 | 25 | 61* | / | -2 | 50* | 51*
CO[C@@H]1CN(C)C(=O)c2cc(NC(=O)C3CCC3)ccc2OC[C@H](C)N(Cc2ccncc2)C[C@H]1C | -2 | / | / | / | / | / | /
